The source of these data is paper PMC8769072, “Proteome‐scale mapping of binding sites in the unstructured regions of the human proteome” (Molecular Systems Biology, 2022).

USP7 53-206, Q93009, sequence (Q93009 53-206): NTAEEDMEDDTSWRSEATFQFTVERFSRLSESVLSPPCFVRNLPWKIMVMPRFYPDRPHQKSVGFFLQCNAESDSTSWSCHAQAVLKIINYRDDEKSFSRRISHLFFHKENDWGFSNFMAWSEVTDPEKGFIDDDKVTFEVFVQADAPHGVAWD
TSG101 1-145, Q99816, sequence (Q99816 1-145): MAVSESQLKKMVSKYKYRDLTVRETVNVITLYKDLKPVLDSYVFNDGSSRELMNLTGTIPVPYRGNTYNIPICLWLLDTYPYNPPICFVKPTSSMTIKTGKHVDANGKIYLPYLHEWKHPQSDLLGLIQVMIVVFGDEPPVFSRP

In the case of ASGSSVPSSPVSESVL [GRM1, Q13255], the “selected by phage display” value in the assay with USP7 53-206, Q93009 is “confidence 4 (active)”. With EHAEIARWGQTLPTTS [SPTBN4, Q9H254], the “selected by phage display” value in the assay with USP7 53-206, Q93009 is “confidence 2 (active)”. Take PTLQPSAPQQARDPFE [DENND1A, Q8TEH3]: in the assay with TSG101 1-145, Q99816, the “selected by phage display” value was “confidence 2 (active)”. As to PTAPIFLQGLSDLKVM [MYLK, Q15746], the “selected by phage display” value with TSG101 1-145, Q99816 is “confidence 3 (active)”.

Regarding STMPESPSSSTTATTT [SP4, Q02446], the “selected by phage display” value with USP7 53-206, Q93009 is “confidence 3 (active)”. The same measure, in the same setting: the same measure for DASSQTRMVHASASTS: “confidence 3 (active)”; for PSVPSVSTTSVTMPNV [TSC22D2, O75157]: “confidence 4 (active)”; for SFGINVATPGSSTTTG [POM121, Q96HA1]: “confidence 3 (active)”. Consider NLSLTPSAPSLTLEAG [SRCAP, Q6ZRS2], for which the “selected by phage display” value with TSG101 1-145, Q99816 is “confidence 3 (active)”. On to VQPSAPEHSSLASWLL [GUCY1B2, O75343], for which the “selected by phage display” value in the assay with TSG101 1-145, Q99816 is “confidence 4 (active)”. Take LPSTSGSEGVPFRTVS [EPHA2, P29317]: the “selected by phage display” value with USP7 53-206, Q93009 is “confidence 2 (active)”. Take PLTASSEQTAASSSSS [WBP1, Q96G27]: the “selected by phage display” value with USP7 53-206, Q93009 was “confidence 2 (active)”. Still for that read-out and setting: the entry for QSHLATAGSTSSHSLQ [ESR1, P03372] is “confidence 3 (active)”; for DRASSSSGTIVQEAYG [SYNE2, Q8WXH0] it is “confidence 2 (active)”.

On to VPSAPIDPQAQLEADK [PKNOX2, Q96KN3], for which, in the assay with TSG101 1-145, Q99816, the “selected by phage display” value is “confidence 2 (active)”. On to APSAPPAPPAPPESTV [ATOH8, Q96SQ7], for which the “selected by phage display” value in the assay with TSG101 1-145, Q99816 is “confidence 3 (active)”. As to MPIVMARDLEETASSS [TTLL5, Q6EMB2], the “selected by phage display” value with USP7 53-206, Q93009 is “confidence 3 (active)”.

With LSRTFLSIPSAPPLYL [CCDC168, Q8NDH2], the “selected by phage display” value with TSG101 1-145, Q99816 is “confidence 2 (active)”. As for SGSVQTSSPPQLETVR [ARAP2, Q8WZ64], in the assay with USP7 53-206, Q93009, the “selected by phage display” value is “confidence 2 (active)”. On the same count and under the same terms, the same measure for SSSSSLSSASSSSTVV [ING3, Q9NXR8]: “confidence 2 (active)”. Regarding SLMPSAPHPVKEASPG [TET1, Q8NFU7], the “selected by phage display” value in the assay with TSG101 1-145, Q99816 is “confidence 3 (active)”. On the same count and under the same terms, the entry for PSAPTPPIPSPPSTLP [ANTXR1, Q9H6X2] is “confidence 2 (active)”. For SSSSPSPPPLSAISSV [PRDM2, Q13029], the “selected by phage display” value with USP7 53-206, Q93009 is “confidence 2 (active)”.

With LTPTAPSRTGSVQTPP [SSFA2, P28290], in the assay with TSG101 1-145, Q99816, the “selected by phage display” value was “confidence 4 (active)”. On the same count and under the same terms, the entry for GAMAVTANPPSNPYWI [ATP10D, Q9P241] is “confidence 2 (active)”. Regarding DAASSSGSSSHAHVNS [RTTN, Q86VV8], the “selected by phage display” value with USP7 53-206, Q93009 is “confidence 3 (active)”. On to PTAPPLQPHPGLHHQS [CHD7, Q9P2D1], for which the “selected by phage display” value with TSG101 1-145, Q99816 is “confidence 4 (active)”. The same measure, in the same setting: the same measure for VPNMPSAPQAYSELQM [UBAP1, Q9NZ09]: “confidence 3 (active)”.

As to AYEGPSTSVVPTPDEG [MAGEE1, Q9HCI5], in the assay with USP7 53-206, Q93009, the “selected by phage display” value is “confidence 4 (active)”.

TVPSHSSHATAVTTSN [SAP130, Q9H0E3]: the “selected by phage display” value with USP7 53-206, Q93009 was “confidence 4 (active)”. Consider PSAAEHIVSPSAPAGD [TACC2, O95359], for which the “selected by phage display” value in the assay with TSG101 1-145, Q99816 was “confidence 2 (active)”. For the molecule SGMVTNSVPTASSSVL [SALL1, Q9NSC2], the “selected by phage display” value with USP7 53-206, Q93009 is “confidence 4 (active)”.

Consider DSTVHTSATAPTYIAN [MGAM2, Q2M2H8], for which the “selected by phage display” value with TSG101 1-145, Q99816 is “confidence 3 (active)”. Consider HVSNDASSSVAESSSP [KIAA0408, Q6ZU52], for which the “selected by phage display” value with USP7 53-206, Q93009 was “confidence 3 (active)”. Take KPSAPPAPELNNSLHP [KMT2D, O14686]: the “selected by phage display” value with TSG101 1-145, Q99816 was “confidence 3 (active)”. As for DVPSVSDHSQQVVDSG [KAT6A, Q92794], the “selected by phage display” value in the assay with USP7 53-206, Q93009 is “confidence 3 (active)”. Consider AASTSVTAGWGDVASS [HIPK2, Q9H2X6], for which, in the assay with USP7 53-206, Q93009, the “selected by phage display” value was “confidence 2 (active)”.

Take LLPETVSPSAPSWREP [CBX6, O95503]: the “selected by phage display” value with TSG101 1-145, Q99816 was “confidence 3 (active)”. Take SAMSVPGMSTGTVLGA [ARNTL2, Q8WYA1]: the “selected by phage display” value with USP7 53-206, Q93009 is “confidence 2 (active)”. Consider MPSSSHGSMGGYNHSV [SS18, Q15532], for which, in the assay with USP7 53-206, Q93009, the “selected by phage display” value was “confidence 2 (active)”. On to AGPGGGLTPSAPPYGA [PIP4P1, Q86T03], for which, in the assay with TSG101 1-145, Q99816, the “selected by phage display” value is “confidence 3 (active)”.

For the molecule MSVSSISSAGSSVASA [MARK1, Q9P0L2], the “selected by phage display” value with USP7 53-206, Q93009 is “confidence 3 (active)”. GPTAPPAPGPTAPPAF [SUFU, Q9UMX1]: the “selected by phage display” value with TSG101 1-145, Q99816 was “confidence 2 (active)”. PLEPSAPSKLHSVTGI [BEST1, O76090]: in the assay with TSG101 1-145, Q99816, the “selected by phage display” value was “confidence 3 (active)”. For HDATASSSSAAATVRA, the “selected by phage display” value with USP7 53-206, Q93009 was “confidence 4 (active)”. Consider EMAVVLNGGTIPTAPP [GPRC5B, Q9NZH0], for which the “selected by phage display” value in the assay with TSG101 1-145, Q99816 was “confidence 4 (active)”.

For the molecule AMPAPTPSSSPVPTLS [NXF1, Q9UBU9], the “selected by phage display” value in the assay with USP7 53-206, Q93009 is “confidence 2 (active)”. Same read-out and setting: the entry for TVITSVSSASSSSTVL [KLF12, Q9Y4X4] is “confidence 4 (active)”. With DAPLLQPSAPSSSSSQ [GGA3, Q9NZ52], the “selected by phage display” value in the assay with TSG101 1-145, Q99816 is “confidence 2 (active)”. Turning to VALEHERAAAAGSSSS [ABHD12, Q8N2K0], the “selected by phage display” value with USP7 53-206, Q93009 was “confidence 3 (active)”. As to PSAPPQVQLPVSLDLP [ZFHX4, Q86UP3], the “selected by phage display” value with TSG101 1-145, Q99816 was “confidence 2 (active)”.

For the molecule SLQNQQNAHTSRMLQV [GPR179, Q6PRD1], the “selected by phage display” value in the assay with USP7 53-206, Q93009 is “confidence 2 (active)”.

Regarding VSAPGRSIEASVDVPA [AHNAK2, Q8IVF2], the “selected by phage display” value in the assay with USP7 53-206, Q93009 is “confidence 2 (active)”. Regarding GSIVRPSAPPARSSVP [YLPM1, P49750], in the assay with TSG101 1-145, Q99816, the “selected by phage display” value was “confidence 2 (active)”.

For the molecule LSNSESKATSSLMMLD [SIX4, Q9UIU6], the “selected by phage display” value with USP7 53-206, Q93009 was “confidence 2 (active)”. EALLTPLPPSAPPSVD [NPIPA3, F8WFD2]: in the assay with TSG101 1-145, Q99816, the “selected by phage display” value is “confidence 3 (active)”. In the case of GPSSSTTTTTTTTEQP [MAP3K1, Q13233], the “selected by phage display” value with USP7 53-206, Q93009 is “confidence 3 (active)”. With SSVPTTINTIGTSTST [SAMD4A, Q9UPU9], in the assay with USP7 53-206, Q93009, the “selected by phage display” value was “confidence 2 (active)”. For the molecule EEQAGTVASAPLGHSD [LRRFIP1, Q32MZ4], the “selected by phage display” value with TSG101 1-145, Q99816 is “confidence 4 (active)”. In the case of ANTDPTAPPYDTLLVF [CDH3, P22223], the “selected by phage display” value with TSG101 1-145, Q99816 is “confidence 2 (active)”. With MDTEPNPGTSSVSTTT [PHC3, Q8NDX5], the “selected by phage display” value in the assay with USP7 53-206, Q93009 is “confidence 2 (active)”.

LAGPSLSSSSFSPSSS [ZFP36, P26651]: the “selected by phage display” value with USP7 53-206, Q93009 was “confidence 2 (active)”.
